# G9a inh – G9a (human) methyltransferase inhibition | G9a H3K9 monomethylation, AlphaScreen, 2 h | actives 8.8% (n = 350,000) | Potency, µM (highest dose often 102 µM), usual class: inhibitors | AID 504332 | Q96KQ7; also: nearly all actives have a fitted effect of over 75% in size
# Target sequence (Q96KQ7 913-1193 limits assumed): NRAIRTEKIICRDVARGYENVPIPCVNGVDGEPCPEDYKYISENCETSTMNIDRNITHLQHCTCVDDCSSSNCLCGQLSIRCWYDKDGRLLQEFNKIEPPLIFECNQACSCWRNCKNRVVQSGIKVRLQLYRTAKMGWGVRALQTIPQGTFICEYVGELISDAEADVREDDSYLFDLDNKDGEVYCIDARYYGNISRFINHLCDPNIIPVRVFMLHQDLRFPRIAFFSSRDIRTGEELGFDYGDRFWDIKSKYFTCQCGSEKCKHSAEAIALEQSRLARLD
#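 Using a bead-based AlphaScreen, monomethylated H3K9 product from 2 h room-temperature reactions (G9a 20 nM, peptide 500 nM, SAM 20 uM) was detected with 0.5 ug/mL rabbit anti-H3K9me1 antibody.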
# JMJD2A Tudor inh – blocks the human JMJD2A Tudor domain; AlphaScreen JMJD2A-Tudor / H3K4me3 peptide binding; Potency, µM (titrated, usually from 114 µM), hits mostly inhibitors; actives 4.4% (n = 390,000); AID 504339; O75164; also: nearly all actives have a fitted effect of over 50% in size
# HP1b binding inh – inhibitors of HP1-beta chromodomain binding to methylated histone tails | AlphaScreen HP1-beta / biotin-H3K9me3 peptide binding | Potency, µM (titrated, usually from 114 µM), hits mostly inhibitors | P83916 | actives 0.56% (n = 390,000) | AID 540317; also: nearly all actives have a fitted effect of over 70% in size
# Target sequence (P83916 whole entry, looked up): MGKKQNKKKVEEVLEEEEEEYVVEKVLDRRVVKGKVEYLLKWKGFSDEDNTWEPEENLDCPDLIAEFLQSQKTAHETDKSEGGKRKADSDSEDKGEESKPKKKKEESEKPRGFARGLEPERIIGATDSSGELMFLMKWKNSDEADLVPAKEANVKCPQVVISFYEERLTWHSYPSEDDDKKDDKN
#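 Compound inhibition of the preformed complex between 50 nM HP1-beta and 50 nM biotinylated H3K9me3 peptide was read by AlphaScreen. Buffer was PBS pH 7.4 with 0.01% Tween-20. Incubations ran 30 min at room temperature, with 10 ug/mL donor/acceptor beads.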
# BAZ2B inh – inhibitors of human BAZ2B bromodomain. Q9UIF8. AlphaScreen BAZ2B-H3K14Ac peptide displacement. actives 4.4% (n = 360,000). Potency, µM (top dose mostly 114 µM), hits mostly inhibitors; also: nearly all actives have a fitted effect of over 60% in size
#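 Complex of BAZ2B and biotin-H3K14Ac (50 nM apiece) forms over 30 min at RT, then faces library compounds up to 110 uM for another 30 min; AlphaScreen beads added, 20 min dark incubation, luminescence read.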
# GLS inh – inhibitors of human glutaminase (GLS); O94925; GLS enzymatic activity, qHTS titration; Potency, µM (titrated, usually from 45.5 µM), hits mostly inhibitors; actives 0.21% (n = 410,000); AID 624170
#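 Read-out is an Amplex red fluorescence increase coupled through glutamate oxidase and HRP, measured before and after 30 min room-temperature incubation. hKGA is in 45 mM KH2PO4 (pH 8.2) with 0.02% Tween-20; glutamine added as 1mM solution.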
# A number is an active result; - = inactive; ? = inconclusive; . = no result shown; [ ] = remark or other dose. In the library only some 10% were active in any assay of this set; here they are far more common. Calls follow the shape of the dose curve; as a rule, active = well fitted curve in the direction sought with a large enough effect; inconclusive = small, poorly fitted or top-dose-only effect, or another doubt; inactive = no such curve, though single readings can be large; an effect the other way counts as inactive or inconclusive.
SMILES,G9a inh,JMJD2A Tudor inh,HP1b binding inh,BAZ2B inh,GLS inh
CCCCC(=O)N(C)c1c(C)nc2ccc(C(=O)N(CC)CCN(C)C)cn12,.,.,.,.,-
Cc1ccc(CCNC(=O)CCCn2c(=O)c3ccccc3n(CC(=O)Nc3cc(Cl)ccc3C)c2=O)cc1,-,-,-,-,-
CCN(c1ccc(NC(=O)COC(=O)CCc2cc(OC)c(OC)c(OC)c2)cc1)C(C)C,25.1µM,?,?,-,-
CCCCCC[n+]1c(-c2ccc(Cl)cc2Cl)csc1Nc1ccccc1,?,?,-,?,-
COc1ccc(-c2nc3sc(CCNC(=O)c4ccc(C(C)(C)C)cc4)c(C)n3n2)cc1,-,-,-,-,-
CCc1nc2ccc(C(=O)N3CCCCC3)cn2c1N(C)CCCc1ccccc1,.,.,.,.,-
Cc1ccc(C(=O)N(Cc2ccc(N(C)C)cc2)Cc2ccco2)cc1,14µM,40µM,?,35µM,-
Cc1ccc(/C=N/Nc2nc(C)cc(C)n2)cc1,?,-,-,-,-
CC1(C)CC(=O)C2=C(C1)OC(N)=C(C#N)C2C#Cc1ccccc1 (centres undefined),14µM,-,-,?,-
Cc1cc(C)cc(NC(=O)CN2CCC(C(=O)c3ccccc3)CC2)c1,-,-,-,-,-
O=S1(=O)C[C@@H](N2CCC(Cc3ccccc3)CC2)[C@H](COCc2ccccc2)N1,.,.,.,.,-
Cc1ccc(OCCSc2nnc(-c3ccncc3)n2C)cc1,40µM,-,-,-,-
CC(=O)Nc1ccc(S(=O)(=O)NCc2ccncc2)cc1,-[12.7 µM],-,-,?,-
O=C(N/N=C/c1cc(Cl)ccc1O)c1ccncc1,-[12.7 µM],?,-,20µM,-
COc1cc(CN2CCC(C(=O)N3CCN(c4ccccc4F)CC3)CC2)cc(OC)c1OC,25µM,2.5µM,?,50µM,-
Cc1ccc(C(=O)OCC(=O)Nc2ncc(Cl)cc2Cl)cc1NC(=O)c1ccco1,45µM,?,-,-,-
CS(=O)(=O)c1ccc2nc(NC(=O)c3ccccc3Cl)sc2c1,-,-,-,-,-
CCOC(=O)c1[nH]c(C)c(C(=O)N2CCN(c3ccccc3)CC2)c1C,-[2.33 µM],-,-,?,-
CCN(CC)CCNC(=S)Nc1ccc2nc(N3CCCC3)cc(C)c2c1,45µM,-,-,.,-
CC1CCC(NC(=O)CN2CCN(S(=O)(=O)c3ccc(Br)s3)CC2)CC1 (centres undefined),.,.,.,.,-
Cc1cccc(C)c1-n1nnnc1C1c2ccccc2C(=O)N1C1CC1 (centres undefined),.,.,.,.,-
O=C(NCCc1ccc(Cl)cc1)C1CCN(Cc2cc3ccccc3n2Cc2ccccc2)CC1,-,-,-,-,-
c1ccc2c(c1)Nc1ccncc1S2,.,-,-,-,10µM
Cc1ccc(S(=O)(=O)NC(C)C(=O)N2CCOCCOCCOCC2)cc1 (centres undefined),70.8µM,-,-,-,-
Cc1ccc(NC(=O)Cn2c(=O)n(Cc3ccc4c(c3)OCO4)c(=O)c3ccc(C(=O)NC4CCCCC4)cc32)cc1,-,-,-,.,-
SMILES,G9a inh,JMJD2A Tudor inh,HP1b binding inh,BAZ2B inh,GLS inh
COc1ccccc1C(c1nnnn1C(C)(C)C)N1CCCCCC1 (centres undefined),25µM,-,-,-,-
Cc1ccc(Cc2c(-c3ccc(F)cc3)nc3cc(C)ccn23)cc1,.,.,.,.,-
CCOC(=O)COn1c(=O)c(-c2ccc(Cl)cc2)[n+]([O-])c2ccccc21,-,-,-,-,-
Cc1ccc(N/N=C(\C#N)C(=O)c2ccsc2)cc1,?,35µM,-,?,-
CCN(Cc1ccccc1)C(=O)CN1C(=O)COc2ccc(S(=O)(=O)N3CCOCC3)cc21,-,-,-,-,-
CC(=O)C1=C(O)C(=O)N(c2cccc(C(=O)O)c2)C1c1ccc(F)cc1 (centres undefined),25µM,?,-,?,-
COc1ccc(N=C2C(=Nc3ccc(OC)cc3)N(c3ccc(OC)cc3)C(=S)N2C(=O)c2ccc(OC)cc2)cc1,3.55µM,?,-,?,-
O=C(CSc1nc2ccccc2[nH]1)NCc1ccco1,-,-,-,.,-
O=C1C=C(c2ccccc2)C(=O)N1Nc1ccccc1,8.91µM,-,-,-,?
COC(=O)c1cc([N+](=O)[O-])c(-n2ccnc2)c([N+](=O)[O-])c1,-,-,-,-,-
CCS(=O)(=O)N1CCN(Cc2ccncc2)CC1,14.1µM,3.55µM,50.1µM,35.5µM,-
COC(=O)[C@@H]1[C@@H]2C[C@H]3c4[nH]c5ccccc5c4CCN3C[C@@H]2CC[C@@H]1O,-,.,.,.,-
Nc1ccc2oc(Cc3ccc(Cl)cc3)nc2c1,13µM,?,-,-,-
Cn1c(=O)c(-c2ccc(Cl)cc2)nc2cnc(Nc3ccccc3)nc21,-[0.501 µM],.,.,.,.
CC(OCC(O)CNCC1COc2ccccc2O1)c1ccc(Cl)cc1 (centres undefined),10µM,2.2µM,?,79µM,-
CC(Oc1ccccc1)C(=O)Nc1nc(-c2ccccn2)cs1 (centres undefined),50µM,20µM,-,40µM,-
O=C(C[n+]1cc(Br)cc(Br)c1)c1ccc(-c2ccccc2)cc1,25µM,?,-,?,-
COc1ccc(N2CC(NC(=O)/C=C\c3ccccc3)CC2=O)cc1 (centres undefined),-,-,-,-,-
Fc1ccc(/C=N/n2cnn(Cc3ccccc3Cl)c2=S)cc1,20µM,-,-,-,-
O=C1C(NS(=O)(=O)c2ccc(Br)cc2)=C(N2CCCCC2)C(=O)c2ccccc21,8.9µM,8.9µM,10µM,5µM,-
CC(=O)c1ccc(NC(=O)CSc2n[nH]c(-c3cccnc3)n2)cc1,-,-,-,-,-
CC(CCc1ccccc1)NC(=O)Cn1c(=O)nc(-c2ccccc2F)c2cc(Cl)ccc21 (centres undefined),-[12.7 µM],-,-,-,-
O=C(NCC1CCCO1)C1CCN(CC2CCCCC2)CC1 (centres undefined),?,35µM,-,?,-
O=c1cc(CN(Cc2ccccc2)Cc2ccccc2)c2c(ccc3ccccc32)o1,.,.,.,.,-
c1ccc(-c2nnc(SCc3nc4ccccc4[nH]3)n2Cc2ccco2)nc1,50µM,?,-,?,-
CC(=O)Nc1ccc(-n2cc(-c3ccccc3)[nH]c2=S)cc1,1.41µM,0.891µM,?,?,-
CCOC(=O)CCc1c(C)nc(SCC(=O)O)c(C#N)c1C,8.91µM,25.1µM,-,-,-
COc1ccc(C2=NN(CC(=O)NCCc3ccccc3)C(=O)CC2)cc1,?,-,-,-,-
FC(F)(F)c1cnc(-n2cc[nH]c2=S)c(Cl)c1,31.6µM,79.4µM,-,-,-
C=CCNCCCCOc1ccc(C)cc1[N+](=O)[O-],13µM,7.9µM,18µM,56µM,-
